A number with no mark means an inactive call. Activity calls are given as the source filed them. The call rests on the fitted dose curve.
What follows are compounds tested against Estrogen receptor (Homo sapiens) (UniProt P03372) (assay: qHTS assay to identify small molecule agonists of the estrogen receptor alpha (ER-alpha) signaling pathway (AID 743075;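 further: HEK293 GripTite cells with ER-alpha and UAS-driven beta-lactamase reporter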)). Conditions: HEK293 ER-alpha-UAS-bla, beta-lactamase FRET ratio, 18 h; series mostly up to 70.1 µM; activation: at the top concentration.
Chain of Estrogen receptor (Homo sapiens) (P03372 whole entry, looked up): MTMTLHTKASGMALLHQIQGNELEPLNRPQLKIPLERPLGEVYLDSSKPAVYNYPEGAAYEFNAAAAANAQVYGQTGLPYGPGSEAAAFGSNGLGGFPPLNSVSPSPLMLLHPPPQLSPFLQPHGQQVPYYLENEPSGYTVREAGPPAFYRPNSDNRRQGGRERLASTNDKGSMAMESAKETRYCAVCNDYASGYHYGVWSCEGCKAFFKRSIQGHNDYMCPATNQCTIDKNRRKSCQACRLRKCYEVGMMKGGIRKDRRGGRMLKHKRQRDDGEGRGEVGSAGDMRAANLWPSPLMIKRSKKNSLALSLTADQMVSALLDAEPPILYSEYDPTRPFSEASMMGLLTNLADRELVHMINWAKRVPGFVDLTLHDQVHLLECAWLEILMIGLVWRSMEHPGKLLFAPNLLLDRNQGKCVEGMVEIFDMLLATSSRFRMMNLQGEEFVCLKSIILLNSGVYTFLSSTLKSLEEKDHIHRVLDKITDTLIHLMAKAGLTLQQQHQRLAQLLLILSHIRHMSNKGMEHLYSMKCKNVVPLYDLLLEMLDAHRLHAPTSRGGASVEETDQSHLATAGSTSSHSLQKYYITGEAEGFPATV
For CCCCCCCCCCCCCCC1CO1 (configuration not stated), the “activation” value was -1.8%.
With O=C(C(=O)c1ccc(Br)cc1)c1ccc(Br)cc1 the “activation” value was -2.57% [at 32.9 µM].
With C=C(C)C(=O)OCCN(C)C the “activation” value was -2.49% [at 79.1 µM].
In the case of CC(=O)N(O)CCCCCNC(=O)CCC(=O)N(O)CCCCCNC(=O)CCC(=O)N(O)CCCCCN, the “activation” value is reported as -0.189% [at 32.9 µM].
For Nc1nc(N)c2nc(CNc3ccc(C(=O)N[C@@H](CCC(=O)O)C(=O)O)cc3)cnc2n1, the Potency was “inactive”.
O=C(NN1CCCC1)NS(=O)(=O)c1ccc(Cl)cc1 was tested, and the “activation” value was -2.46%.
For N[C@H]1C(O)O[C@H](CO)[C@H](O)[C@@H]1O (some centres not stated), the “activation” value was 0.821%.
With C=CC[N+]1([C@H]2C[C@H]3[C@@H]4CC[C@H]5C[C@H](OC(C)=O)[C@@H](N6CCCCC6)C[C@]5(C)[C@H]4CC[C@]3(C)[C@H]2OC(=O)CC)CCCCC1 the “activation” value was -1.11%.
For OCC1CC2CC1C1CCC(CO)C21 (configuration not stated), the “activation” value was -1.11%.
For Cn1c(=O)c2c(ncn2CC(O)CO)n(C)c1=O (configuration not stated), the “activation” value was 1.08% [at 32.9 µM].
CCOC(=O)CC(=O)c1cc(F)c(Cl)nc1Cl was tested, and the “activation” value was -2.69% [at 79.1 µM].
O=C(O)COC(=O)Cc1ccccc1Nc1c(Cl)cccc1Cl was tested, and the “activation” value was -1.99% [at 32.9 µM].
CCCCCCCCCCCCCCCBr was tested, and the “activation” value was 0.562%.
With N#CCc1cccc(C(F)(F)F)c1 the “activation” value was -2.02%.
In the case of CCCCOC(O)CC (configuration not stated), the “activation” value is reported as -1.87%.
C[C@H](CCC(=O)O)[C@H]1CC[C@H]2[C@@H]3[C@H](O)C[C@@H]4C[C@H](O)CC[C@]4(C)[C@H]3CC[C@]12C was tested, and the Potency was “inactive”.
CC[C@H](C)[C@H](N)C(=O)O was tested, and the “activation” value was -1.17%.
With CCCCCCc1ccc(N)cc1 the “activation” value was 1.29%.
With CC(C)NCC(O)COc1ccc(CC(N)=O)cc1 (configuration not stated) the “activation” value was -1.96%.
With COCCOCCOCCOCCOC the “activation” value was -2.11%.
C=C(C)C(=O)OC(C)C was tested, and the “activation” value was -3.96%.
N#CCCNCCC#N was tested, and the “activation” value was -1.76% [at 79.1 µM].
In the case of NCCCOCCOCCOCCCN, the “activation” value is reported as 0.373%.
In the case of CC(=O)NCCCS(=O)(=O)O, the Potency is reported as “inactive”.
With Cc1ccc(C(N)=O)cc1N the “activation” value was -2.7%.
O=C(O)C1CCC(C(=O)O)CC1 (configuration not stated) was tested, and the “activation” value was -0.384%.
With Cc1ccccc1N=Nc1ccc(N=Nc2c(O)ccc3ccccc23)c(C)c1 the Potency was 10.7 µM [inconclusive] (active).
With CCOC(=S)SSC(=S)OCC the Potency was “inactive”.
ClC(Cl)(Cl)c1ccc(C(Cl)(Cl)Cl)cc1 was tested, and the “activation” value was 0.0872%.
In the case of CCCCCCCCCO, the “activation” value is reported as -0.773%.
With CN(C)CCCOc1nn(Cc2ccccc2)c2ccccc12 the “activation” value was 0.694% [at 32.9 µM].
For CCOC(=O)CC(C)C, the “activation” value was -1.12%.
With FC(F)(F)C(F)(F)C(F)(F)C(F)(F)C(F)(F)C(F)(F)CCI the “activation” value was -3.1%.
For CC(C(=O)O)c1ccc(-c2ccccc2)c(F)c1 (configuration not stated), the Potency was “inactive”.
With CCCc1ccccc1 the “activation” value was 2.13%.
In the case of Cc1ncsc1CCO, the “activation” value is reported as 3.32%.
In the case of N=C(N=C(N)N)N1CCOCC1, the “activation” value is reported as -0.933% [at 32.9 µM].

— PubChem BioAssay (Tox21)
On the % scale 0 is the no-effect control and ±100 the full control effect; potency means the concentration at half of the fitted maximal effect.
